Source: PubChem BioAssay (NCATS)
Where “and” joins values, the source holds several entries; their conditions need not be identical. Identical values can stand only once. Records with an inconclusive call do not appear. Calls of active or inactive are those of the source. Unless noted, calls come from the whole dose curve; as a rule, active = well fitted curve in the direction sought with a large enough effect; inconclusive = small, poorly fitted or top-dose-only effect, or another doubt; inactive = no such curve, though single readings can be large; an effect the other way counts as inactive or inconclusive.

Assays:
[1] = target: Thyroid hormone receptor beta (Homo sapiens) (UniProt P10828); assay: qHTS assay for small molecule antagonists of thyroid hormone receptor beta signaling (AID 588547; active = well fitted inhibition curve with a large enough effect in the signal ratio, with a control signal flat, not every such curve was filed as active; the % refers to the signal ratio;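 note: cells stimulated with 0.4 nM T3 agonist during compound exposure; series mostly up to about 77 µM; % is set by controls: 0 for no effect and ±100 for the full control effect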); conditions: TR-UAS-bla HEK293, beta-lactamase ratio, antagonist mode, 18 h
Summary of the method: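 TR-UAS-bla GripTite HEK293 cells in 2% charcoal/dextran FBS medium were preincubated 4 h at 37 C, given compound (0.59 nM to 92 uM) plus 0.4 nM T3 (final) for 18 h, then CCF4 for 2 h at RT; Hill fit gave IC50.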

[2] = target: Voltage-gated inwardly rectifying potassium channel KCNH2 (Homo sapiens) (UniProt Q12809); assay: qHTS Assay for Small Molecule Inhibitors of the Human hERG Channel Activity (AID 588834);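 note: top concentration of the series differs between compounds; % is set by controls: 0 for no effect and ±100 for the full control effect; lower thallium flux fluorescence means stronger hERG block; nearly all actives have a fitted effect of over 50% in size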
Summary of the method: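 U2OS cells transduced with hERG via BacMam (MOI ~100), plated 2000/well, loaded with FluxOR thallium dye, compound ~10 min, then stimulation buffer; fluorescence decrease read kinetically; AC50 from Hill fits.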

[3] = qHTS assay for small molecule agonists of the antioxidant response element (ARE) signaling pathway (AID 651741; active = well fitted activation curve with a large enough effect in the signal ratio; the % refers to the signal ratio; note: % of control where 0% means no effect)
Summary of the method: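 ARE-bla HepG2 cells (beta-lactamase reporter under ARE control) were plated at 2,000 cells/well, preincubated 5 h at 37 C/5% CO2, then treated with DMSO-dissolved compounds for 16 h at 37 C; LiveBLAzer B/G FRET substrate added, fluorescence read after 2 h at room temperature.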

[4] = qHTS assay for small molecule activators of the p53 signaling pathway (AID 651743; active = well fitted activation curve with a large enough effect in the signal ratio, not every such curve was filed as active; the % refers to the signal ratio; note: series mostly up to about 92 µM; % of control where 0% means no effect); conditions: HCT-116 p53RE-bla, beta-lactamase FRET ratio, 16 h; activation: active compounds read high
Summary of the method: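 p53RE-bla HCT-116 cells with a stably integrated beta-lactamase reporter under p53 response elements were plated, rested 5 hours at 37 C/5% CO2, then exposed to compounds in DMSO for 16 hours at 37 C. LiveBLAzer B/G FRET substrate was read after 2 hours at room temperature.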

[5] = qHTS assay for small molecule activators of the nuclear factor-kappa B (NF-kB) signaling pathway (AID 651749; active = well fitted activation curve with a large enough effect in the signal ratio; the % refers to the signal ratio; note: series mostly up to about 77 µM; % of control where 0% means no effect); conditions: NF-kB-bla ME-180 cells, beta-lactamase FRET ratio, 16 h; activation: active compounds read high
Summary of the method: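 ME-180 cells stably carrying a beta-lactamase reporter under an NF-kB response element were exposed to compound or DMSO vehicle for 16 hr at 37C, 5% CO2. Pathway activation was read by FRET, since reporter expression disrupts FRET.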

[6] = qHTS assay for small molecule disruptors of the mitochondrial membrane potential - 5 hr assay (AID 651755; calls by dose curve; note: % is set by controls: 0 for no effect and ±100 for the full control effect; nearly all actives have a fitted effect of over 40% in size)
Summary of the method: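 HepG2 cells, attached overnight at 37C, were exposed to compound or DMSO for 5 hr at 37C, 5% CO2. Mito-MPS dye was then added for 30 min, and fluorescence read at 490/535 nm (monomers) and 540/590 nm (aggregates).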

[7] = target: Tumor necrosis factor (Homo sapiens) (UniProt P01375); assay: qHTS assay to identify small molecules that stimulate Tumor Necrosis Factor-alpha (TNF-alpha) secretion (AID 651757; active = well fitted curve in the direction sought with a large enough effect in the signal ratio; the % refers to the signal ratio; note: 0% is about no effect)
Summary of the method: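 Secreted TNF-alpha from compound-treated THP-1 cells (17 hrs, 37 C) was quantified with a homogeneous time-resolved fluorescence antibody assay.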

[8] = qHTS assay to identify small molecules that stimulate interleukin-8 (IL-8) secretion (AID 651758; active = well fitted activation curve with a large enough effect in the signal ratio; the % refers to the signal ratio; note: 0% is about no effect)
Summary of the method: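 THP-1, 2000 cells/well; cpd 16 h, 37 C; add cryptate + XL665 anti-IL-8 Abs; RT 1-3 h; TR-FRET read.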

[9] = qHTS assay for environmental chemicals that activate the Aryl hydrocarbon Receptor (AhR) signaling pathway (AID 651777); conditions: 1A2-DRE human hepatoma cells, luciferase, 24 h; activation: active compounds read high; note: % of control where 0% means no effect; nearly all actives have a fitted effect of over 15% in size
Summary of the method: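 Measured luciferase activity, read 30 min after One-Glo addition at room temperature, from human hepatoma cells bearing a dioxin response element–CYP1A2 promoter reporter and exposed to compound for 24 hr at 37 C.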

[10] = target: Peroxisome proliferator-activated receptor alpha (Homo sapiens) (UniProt Q07869); assay: qHTS assay for small molecule agonists of the peroxisome proliferator-activated receptor alpha (PPARalpha) signaling pathway (AID 651778); conditions: PathHunter PPARalpha complementation, chemiluminescence, 6 h; active compounds read high; note: % of control where 0% means no effect
Summary of the method: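 Cells plated at 2,000/well and held overnight at 37 C, 5% CO2, then compound added by pin tool for 6 hr; after PathHunter detection reagent and 60 min at room temperature, chemiluminescence from enzyme complementation was read.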

[11] = target: Nuclear receptor ROR-gamma (Homo sapiens) (UniProt P51449); assay: qHTS assay for small molecule antagonists of the retinoid-related orphan receptor gamma (ROR-gamma) signaling pathway (AID 651802);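 note: CHO cells with doxycycline-induced ROR-gamma expression; series mostly up to about 92 µM; % is set by controls: 0 for no effect and ±100 for the full control effect; nearly all actives have a fitted effect of over 60% in size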
Summary of the method: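 Antagonism is scored as a fall in luminescence from a RORE-luciferase reporter in CHO cells expressing ROR under a TET-inducible promoter, measured 16hr after doxycycline induction in the presence of compound.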

[12] = qHTS assay for small molecule agonists of the antioxidant response element (ARE) signaling pathway measured by Nrf2-dependant transcriptional activity (AID 720636; active = well fitted curve in the direction sought with a large enough effect in the repeat runs; an effect the other way counts as inactive or inconclusive;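 note: HepG2 cells with an ARE-driven luciferase reporter; % of control where 0% means no effect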)
Summary of the method: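 In HepG2 cells engineered with an Nrf2-responsive luciferase gene, ARE induction was quantified as luminescence after 16 hr compound treatment at 37 C.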

[13] = qHTS assay for small molecule antagonists of the retinoid-related orphan receptor gamma (ROR-gamma) signaling pathway - cell viability counter screen (AID 720652; active = well fitted curve in the direction sought with a large enough effect in the repeat runs; an effect the other way counts as inactive or inconclusive;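 note: CHO reporter cells with doxycycline-induced ROR-gamma expression; series mostly up to about 92 µM; compound exposure lasted 16 hr before ATP read; % is set by controls: 0 for no effect and ±100 for the full control effect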)
Summary of the method: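 Cytotoxicity is quantified via intracellular ATP (CellTiter-Glo luminescence) in doxycycline-induced CHO ROR response element-luciferase reporter cells treated with compound for 16 hr at 37 C, 5% CO2.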

[14] = qHTS assay for small molecule agonists of the antioxidant response element (ARE) signaling pathway measured by Nrf2-dependant transcriptional activity - cell viability counter screen (AID 720653; active = well fitted curve in the direction sought with a large enough effect in the repeat runs; an effect the other way counts as inactive or inconclusive; note: % is set by controls: 0 for no effect and ±100 for the full control effect); conditions: ARE-bla HepG2 viability, CellTiter-Glo ATP luminescence, 16 h; active compounds read low
Summary of the method: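 ARE-bla HepG2 cells (2,000/well) rested 5 hrs at 37C/5% CO2, then exposed to compounds in DMSO for 16 hrs. Viability was read in the same wells as intracellular ATP by luminescence, 30 min at room temperature after reagent addition.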

[15] = qHTS assay for cell viability of HEK293 cells (AID 743288); conditions: ATP luminescence (CellTiter-Glo), 18 h; max response: active compounds read low; note: % is set by controls: 0 for no effect and ±100 for the full control effect; nearly all actives have a fitted effect of over 50% in size
Summary of the method: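 Parental HEK293 cells were seeded at 2,000 cells/well, rested at least 5 h at 37 C, then exposed to compounds in DMSO for 18 h at 37 C. Viability was read as ATP-dependent luciferase luminescence after 30 min at room temperature.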

[16] = qHTS assay for cell viability of the p53RE-bla HCT-116 cell line (AID 743292); note: % is set by controls: 0 for no effect and ±100 for the full control effect; nearly all actives have a fitted effect of over 55% in size
Summary of the method: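 Intracellular ATP of p53RE-bla HCT-116 cells measured by luciferase luminescence following 16 h compound incubation at 37 C; DMSO-only wells served as vehicle controls.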

[17] = target: Rap guanine nucleotide exchange factor 3 (Homo sapiens) (UniProt O95398); assay: Confirmatory qHTS for antagonist of cAMP-regulated guanine nucleotide exchange factor 3 (EPAC1) (AID 1645880);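 note: plate controls were DMSO only for no effect and full effect of the ATA control for full effect; nearly all actives have a fitted effect of over 55% in size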
Summary of the method: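 Nucleotide exchange uses 100 nM EPAC1, 250 nM RAP1B-BODIPY-GDP and 50 uM GDP, with compounds in a concentration-titration series. After 5 min at room temperature, fluorescence (480 nm ex/540 nm em) is read every 5 min for 30 min. Data are normalized to control ATA and DMSO.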

[18] = target: Rap guanine nucleotide exchange factor 3 (Homo sapiens) (UniProt O95398); assay: Confirmatory qHTS for agonist of cAMP-regulated guanine nucleotide exchange factor 3 (EPAC1) (AID 1645881);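 note: EPAC1 catalysed release of BODIPY-GDP from Rap1B seen as fluorescence loss; 100% = effect of cAMP agonist control; nearly all actives have a fitted effect of over 75% in size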
[19] = target: Rap guanine nucleotide exchange factor 4 (Homo sapiens) (UniProt Q8WZA2); assay: Confirmatory qHTS for agonist of cAMP-regulated guanine nucleotide exchange factor 4 (EPAC2) (AID 1645884);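 note: nucleotide exchange releases bodipy-GDP from Rap1 and this lowers its fluorescence; % is set by controls: 0 for no effect and ±100 for the full control effect; nearly all actives have a fitted effect of over 65% in size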
[20] = target: Rap guanine nucleotide exchange factor 4 (Homo sapiens) (UniProt Q8WZA2); assay: Confirmatory qHTS for antagonist of cAMP-regulated guanine nucleotide exchange factor 4 (EPAC2) (AID 1645885); note: % is set by controls: 0 for no effect and ±100 for the full control effect; nearly all actives have a fitted effect of over 25% in size
[21] = target: Rap guanine nucleotide exchange factor 3 (Homo sapiens) (UniProt O95398); assay: Counterscreen qHTS for antagonist of cAMP-regulated guanine nucleotide exchange factor 3 (EPAC1) (AID 1645888);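 note: fluorescence loss as bound BODIPY-GDP is released from Rap1B; % of control where 0% means no effect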
Summary of the method: (§1)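 Measured: fluorescence of BODIPY-GDP bound to Rap1B, which falls as exchange proceeds. Conditions include 50 uM competing GDP, 5 and 30 min reads, and a later cAMP challenge for antagonist detection.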

[22] = target: Rap guanine nucleotide exchange factor 3 (Homo sapiens) (UniProt O95398); assay: Counterscreen qHTS for agonist of cAMP-regulated guanine nucleotide exchange factor 3 (EPAC1) (AID 1645889); note: % of control where 0% means no effect; nearly all actives have a fitted effect of over 40% in size
Summary of the method: as §1

[23] = target: Nuclear receptor subfamily 1 group I member 2 (Rattus norvegicus) (UniProt Q9R1A7); assay: qHTS assay for small molecule activators of the rat pregnane X receptor (rPXR) signaling pathway (AID 651751; call rule not given here; note: 0% is about no effect); conditions: rPXR reporter cells, luciferase (One-Glo), 24 h
[24] = qHTS assay for small molecule activators of the human pregnane X receptor (PXR) signaling pathway (AID 720659; call rule not given here; note: 0% is about no effect)

Rap guanine nucleotide exchange factor 3 (Homo sapiens), sequence (O95398 whole entry, looked up): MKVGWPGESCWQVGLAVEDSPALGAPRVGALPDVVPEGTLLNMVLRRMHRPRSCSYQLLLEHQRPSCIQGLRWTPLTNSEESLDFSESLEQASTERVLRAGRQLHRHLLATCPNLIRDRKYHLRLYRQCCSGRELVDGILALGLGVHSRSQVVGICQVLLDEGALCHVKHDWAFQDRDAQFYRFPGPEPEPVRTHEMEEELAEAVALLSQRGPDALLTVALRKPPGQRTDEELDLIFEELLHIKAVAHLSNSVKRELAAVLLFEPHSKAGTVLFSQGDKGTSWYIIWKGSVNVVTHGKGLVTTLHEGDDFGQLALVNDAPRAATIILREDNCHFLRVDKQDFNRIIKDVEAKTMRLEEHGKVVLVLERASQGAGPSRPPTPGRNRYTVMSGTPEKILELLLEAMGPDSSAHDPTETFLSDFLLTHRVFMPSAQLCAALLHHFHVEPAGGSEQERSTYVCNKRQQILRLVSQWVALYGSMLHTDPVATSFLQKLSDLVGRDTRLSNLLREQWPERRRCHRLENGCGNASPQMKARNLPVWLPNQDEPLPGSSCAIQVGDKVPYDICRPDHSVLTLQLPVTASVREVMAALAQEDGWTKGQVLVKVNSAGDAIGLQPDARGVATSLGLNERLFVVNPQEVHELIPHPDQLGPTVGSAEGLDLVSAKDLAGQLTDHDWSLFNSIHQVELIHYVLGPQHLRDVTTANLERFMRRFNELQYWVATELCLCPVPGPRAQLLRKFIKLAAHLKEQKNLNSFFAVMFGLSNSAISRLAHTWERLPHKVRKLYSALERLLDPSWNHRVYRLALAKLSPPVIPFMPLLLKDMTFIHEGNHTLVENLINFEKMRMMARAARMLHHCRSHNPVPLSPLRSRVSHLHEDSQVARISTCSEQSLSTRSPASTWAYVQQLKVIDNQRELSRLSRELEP
Nuclear receptor subfamily 1 group I member 2 (Rattus norvegicus), sequence (Q9R1A7 whole entry, looked up): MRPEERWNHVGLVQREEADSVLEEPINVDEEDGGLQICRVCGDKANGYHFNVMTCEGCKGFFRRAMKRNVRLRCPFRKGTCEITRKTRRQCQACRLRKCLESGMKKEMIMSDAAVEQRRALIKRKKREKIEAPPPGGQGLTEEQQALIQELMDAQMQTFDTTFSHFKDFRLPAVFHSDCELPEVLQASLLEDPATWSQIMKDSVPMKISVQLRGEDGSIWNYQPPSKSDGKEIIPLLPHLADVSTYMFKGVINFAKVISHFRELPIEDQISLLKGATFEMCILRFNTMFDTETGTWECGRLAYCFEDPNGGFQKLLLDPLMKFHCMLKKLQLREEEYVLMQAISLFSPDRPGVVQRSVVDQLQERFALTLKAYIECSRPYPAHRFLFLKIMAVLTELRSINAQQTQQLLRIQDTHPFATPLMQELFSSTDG
Thyroid hormone receptor beta (Homo sapiens), sequence (P10828 whole entry, looked up): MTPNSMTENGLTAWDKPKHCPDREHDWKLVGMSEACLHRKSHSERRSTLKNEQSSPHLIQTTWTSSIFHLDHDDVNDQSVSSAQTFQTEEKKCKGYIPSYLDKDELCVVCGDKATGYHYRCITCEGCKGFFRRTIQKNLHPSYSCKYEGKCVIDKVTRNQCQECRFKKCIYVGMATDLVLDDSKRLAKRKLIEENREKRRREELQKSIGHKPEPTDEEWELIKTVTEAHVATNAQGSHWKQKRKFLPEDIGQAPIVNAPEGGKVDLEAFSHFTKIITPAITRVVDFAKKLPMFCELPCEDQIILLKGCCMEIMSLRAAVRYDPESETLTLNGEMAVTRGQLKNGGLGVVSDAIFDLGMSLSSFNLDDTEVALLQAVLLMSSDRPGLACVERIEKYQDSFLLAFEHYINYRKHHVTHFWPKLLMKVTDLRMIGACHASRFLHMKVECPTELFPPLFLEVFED
Peroxisome proliferator-activated receptor alpha (Homo sapiens), sequence (Q07869 whole entry, looked up): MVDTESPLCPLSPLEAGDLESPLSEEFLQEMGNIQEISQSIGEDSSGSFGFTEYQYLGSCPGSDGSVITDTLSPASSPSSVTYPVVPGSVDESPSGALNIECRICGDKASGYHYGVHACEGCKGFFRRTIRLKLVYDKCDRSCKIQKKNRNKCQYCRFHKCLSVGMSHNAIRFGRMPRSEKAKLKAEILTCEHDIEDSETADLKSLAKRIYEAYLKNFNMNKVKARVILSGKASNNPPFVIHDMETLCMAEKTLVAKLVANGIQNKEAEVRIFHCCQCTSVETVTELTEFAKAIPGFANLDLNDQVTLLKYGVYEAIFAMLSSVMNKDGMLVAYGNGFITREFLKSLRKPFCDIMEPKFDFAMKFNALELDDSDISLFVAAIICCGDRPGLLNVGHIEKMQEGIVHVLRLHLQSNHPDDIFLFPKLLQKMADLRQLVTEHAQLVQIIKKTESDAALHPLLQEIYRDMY
Rap guanine nucleotide exchange factor 4 (Homo sapiens), sequence (Q8WZA2 whole entry, looked up): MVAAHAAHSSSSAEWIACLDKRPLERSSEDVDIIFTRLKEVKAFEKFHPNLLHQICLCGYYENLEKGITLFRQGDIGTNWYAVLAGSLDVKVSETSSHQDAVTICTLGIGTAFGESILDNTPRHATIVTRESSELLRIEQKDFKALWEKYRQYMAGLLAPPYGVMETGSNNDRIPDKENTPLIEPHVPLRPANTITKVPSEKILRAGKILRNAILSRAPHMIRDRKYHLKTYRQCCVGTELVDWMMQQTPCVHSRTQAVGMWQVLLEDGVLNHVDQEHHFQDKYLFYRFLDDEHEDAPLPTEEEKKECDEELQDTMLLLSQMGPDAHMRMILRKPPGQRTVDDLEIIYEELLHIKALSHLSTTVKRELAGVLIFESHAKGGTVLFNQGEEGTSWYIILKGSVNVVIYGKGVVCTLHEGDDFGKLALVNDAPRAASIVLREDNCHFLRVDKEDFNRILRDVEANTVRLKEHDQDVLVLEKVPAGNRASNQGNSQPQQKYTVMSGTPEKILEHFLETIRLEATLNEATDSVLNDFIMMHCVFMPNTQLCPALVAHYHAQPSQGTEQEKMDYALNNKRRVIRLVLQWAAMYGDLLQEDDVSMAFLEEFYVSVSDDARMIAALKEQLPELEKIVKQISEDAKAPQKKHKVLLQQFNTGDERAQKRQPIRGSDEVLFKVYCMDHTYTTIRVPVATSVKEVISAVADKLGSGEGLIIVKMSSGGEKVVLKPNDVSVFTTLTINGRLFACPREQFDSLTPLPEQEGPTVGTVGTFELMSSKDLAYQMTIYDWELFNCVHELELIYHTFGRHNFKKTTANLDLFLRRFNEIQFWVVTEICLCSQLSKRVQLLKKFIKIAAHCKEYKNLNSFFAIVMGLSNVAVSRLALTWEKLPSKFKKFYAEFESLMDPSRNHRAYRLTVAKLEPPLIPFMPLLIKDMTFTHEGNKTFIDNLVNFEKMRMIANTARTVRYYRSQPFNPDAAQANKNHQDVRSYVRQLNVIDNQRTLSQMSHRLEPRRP
Voltage-gated inwardly rectifying potassium channel KCNH2 (Homo sapiens), sequence (Q12809 whole entry, looked up): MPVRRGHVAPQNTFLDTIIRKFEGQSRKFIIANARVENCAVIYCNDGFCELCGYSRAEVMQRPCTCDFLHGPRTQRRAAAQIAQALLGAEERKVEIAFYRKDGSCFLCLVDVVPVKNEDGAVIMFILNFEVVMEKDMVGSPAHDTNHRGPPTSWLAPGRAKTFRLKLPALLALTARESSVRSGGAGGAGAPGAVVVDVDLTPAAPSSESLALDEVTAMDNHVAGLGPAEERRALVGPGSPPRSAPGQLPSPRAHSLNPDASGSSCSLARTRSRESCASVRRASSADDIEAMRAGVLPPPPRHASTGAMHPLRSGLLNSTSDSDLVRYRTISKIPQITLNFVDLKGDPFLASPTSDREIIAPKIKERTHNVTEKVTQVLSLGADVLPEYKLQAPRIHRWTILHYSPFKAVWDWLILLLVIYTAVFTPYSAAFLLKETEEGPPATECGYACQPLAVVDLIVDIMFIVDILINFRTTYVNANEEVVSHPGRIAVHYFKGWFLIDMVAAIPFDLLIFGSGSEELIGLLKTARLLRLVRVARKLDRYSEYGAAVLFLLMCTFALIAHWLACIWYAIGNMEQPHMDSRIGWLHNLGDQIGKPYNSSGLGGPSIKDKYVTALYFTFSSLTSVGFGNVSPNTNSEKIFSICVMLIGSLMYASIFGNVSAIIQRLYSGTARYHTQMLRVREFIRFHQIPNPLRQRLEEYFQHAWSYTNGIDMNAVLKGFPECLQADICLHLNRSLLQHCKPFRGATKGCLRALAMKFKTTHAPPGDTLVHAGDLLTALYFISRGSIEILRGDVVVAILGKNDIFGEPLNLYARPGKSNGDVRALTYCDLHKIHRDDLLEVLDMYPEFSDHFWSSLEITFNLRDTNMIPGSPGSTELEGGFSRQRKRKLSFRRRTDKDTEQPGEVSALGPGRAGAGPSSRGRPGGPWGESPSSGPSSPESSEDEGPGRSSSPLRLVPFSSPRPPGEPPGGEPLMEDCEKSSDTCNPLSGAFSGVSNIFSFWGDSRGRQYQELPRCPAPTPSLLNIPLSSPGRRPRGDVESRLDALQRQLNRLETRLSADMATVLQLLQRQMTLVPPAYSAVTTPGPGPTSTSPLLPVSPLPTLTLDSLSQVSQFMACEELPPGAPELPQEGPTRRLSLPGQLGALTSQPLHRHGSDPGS
Tumor necrosis factor (Homo sapiens), sequence (P01375 whole entry, looked up): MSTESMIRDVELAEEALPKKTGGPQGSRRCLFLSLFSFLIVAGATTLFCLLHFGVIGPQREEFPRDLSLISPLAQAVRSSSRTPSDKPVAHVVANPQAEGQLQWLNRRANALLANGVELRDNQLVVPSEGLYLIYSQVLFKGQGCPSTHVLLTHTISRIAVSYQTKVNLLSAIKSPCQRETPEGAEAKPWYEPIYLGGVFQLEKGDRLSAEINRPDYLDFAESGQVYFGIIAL

CCCOC(=O)c1ccccc1C(=O)OCCC
inactive: activity change % (negative = inhibition) [1] 0.697% and -6.62% | Potency [2] | Potency [3] | activation [4] -4.2% and 2.37% | activation [5] -0.812% and -1.55% | Potency [6] | outcome [7] | Potency [8] | activation [9] -1.57% and -0.202% | max response [10] -3.23% and -0.333% | Potency [11] | outcome [12] | Potency [13] | max response [14] 2.53% and -0.566% | max response [15] -2.21% and -12.8% | Potency [16] | Potency [17] | Potency [18] | activation [19] -6.75% [at 17.1 µM, percent relative to cAMP agonist control] | activity change, negative = inhibition [20] -25.7% [at 12.7 µM] | activity change, negative = inhibition [21] -2.66% [at 30.8 µM] | activation [22] 23.9% [at 30.8 µM] | max response [23] 4.44% and -1.18% | outcome [24]
